Screening results (PubChem BioAssay)
Pf growth 96h: inhibits malaria parasite growth, 96 h | P. falciparum luciferase reporter growth, 96 h | Potency, µM (doses to about 28.7 µM), inactives show at the top dose activity change, negative = inhibition, most hits filed as inhibitors | hit rate 6.9% among 320,000 | AID 504834; further: on the % scale 0 is the no-effect control and ±100 the full control effect
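Luminescence readout: decreased luciferase signal marks inhibited growth of reporter-expressing P. falciparum in infected red cells (2% hematocrit, 0.05% parasitemia final), exposed to compound two generations (96 h, 37 C, 5% CO2).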
NS1 function inh: blocks influenza NS1 protein function; Potency, µM (titrated, usually from 46.1 µM), for inactives: top-dose activity, positive = more growth; hit rate 0.4% among 270,000; calls by dose curve; further: actives are rising curves; nearly all actives have a fitted effect of over 50% in size
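S. cerevisiae expressing influenza A NS1, grown in glucose, washed, then diluted 1:100 into pH 6.0 -URA galactose medium with 23 nl compound. Growth recovery read as OD600; NS1-free strain serves as control.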
AMA1 RON2 block: disrupts binding of P. falciparum AMA1 to RON2. hit rate 0.2% among 360,000. AlphaScreen AMA1-biotinylated RON2 peptide binding. Potency, µM (titrated, usually from 58.2 µM), for the others: at the highest dose activity change, negative = inhibition, actives largely listed as inhibitors;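 further: 0% = vehicle wells and -100% = peptide control; nearly all actives have a fitted effect of over 45% in size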
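AMA1 (3D7) with his tag at 25 nM final met compounds first, then biotinylated RON2 peptide at 25 nM; detection used donor plus acceptor beads, 10 µg/mL apiece, read by AlphaScreen after 30 min at room temperature.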
HCV inhibitor: HCV inhibition; Huh7.5.1 HCVcc-Cre infection, luciferase reporter, 44 h; Potency, µM (top dose mostly 41.8 µM), without a hit: at the top dose activity change, negative = inhibition, most hits filed as inhibitors; hit rate 3.4% among 340,000; further: on the % scale 0 is the no-effect control and ±100 the full control effect
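Seed cells (1,000/well) for 4 h; treat with compound and infect with HCVcc-Cre, moi about 0.5. Incubate 44 h, then detect luciferase activity.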
SARS PLP yeast: SARS-CoV PLP inhibition in yeast | S. cerevisiae expressing SARS-CoV PLpro, growth rescue | Potency, µM (doses to about 32.9 µM), for inactives: at the highest dose activity, positive = growth rescue, most hits filed as activators | hit rate 0.19% among 330,000; calls by dose curve; further: 0% is about no effect; nearly all actives have a fitted effect of over 55% in size
Pf growth 48h: inhibits P. falciparum growth in the first generation, 48 h. P. falciparum luciferase growth in erythrocytes, 48 h. Potency, µM (titrated, usually from 28.7 µM), inactives show at the highest dose activity change, negative = inhibition, hits mostly inhibitors. hit rate 5.9% among 310,000. AID 504832; further: on the % scale 0 is the no-effect control and ±100 the full control effect
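Luminescence readout; reporter = integrated firefly luciferase in P. falciparum. RBC culture at 2% hematocrit, 0.1% parasitemia final, 37 C/5% CO2; decreased signal taken as growth inhibition.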
* hit, by the source's call; ? = inconclusive; nt = not tested or not shown. An excerpt weighted towards active compounds, which were near 12% of everything screened. Unless noted, the call rests on the fitted dose curve; in most records, active means well fitted curve in the direction sought with a large enough effect; inconclusive means small, poorly fitted or top-dose-only effect, or another doubt; inactive means no such curve, though single readings can be large; an effect the other way counts as inactive or inconclusive. Potency means the concentration at half of the fitted maximal effect.

SMILES	Pf growth 96h	NS1 function inh	AMA1 RON2 block	HCV inhibitor	SARS PLP yeast	Pf growth 48h
CCOC(=O)C1CCN(Cc2cccc(OC)c2)CC1	9%	-4%	-22%	23%	5%	nt
N#CCCN1CCN(Cc2cc(-c3ccccc3)ccc2O)CC1	?	-3%	2%	?	-19%	?
Cc1cc(NC(=O)CCc2ccccc2)c([N+](=O)[O-])cc1C	0%	-24%	-10%	-22%	-2%	32%
Cc1ccc(S(=O)(=O)N2CCCCC2)cc1NC(=O)Cn1cnnn1	-15%	3%	21%	27%	-1%	-14%
COC(=O)N/N=C\c1cc(Br)ccc1OCc1ccccc1	51%	10%	16%	10µM*	-34%	17%
CC1CCN(c2c(NCc3ccc(C(=O)NCc4ccco4)cc3)c(=O)c2=O)CC1	?	-17%	9%	-5%	5%	-21%
Cc1cc(OC(F)F)ccc1NC(=S)NC1CCCC1	13µM*	-5%	-4%	-24%	10%	?
Oc1ccc2ccccc2c1CN1CCCC1	38%	1%	-4%	10%	-1%	13µM*
COC(=O)N1C(=O)[C@](Cc2ccccc2)(c2ccccc2)N1C(=O)OC	31%	14%	-4%	16%	-1%	32%
Cc1cc(N2C(=O)C(=O)/C(=C(/O)c3ccc(F)cc3)C2c2ccc(Cl)cc2)no1 (configuration not stated)	59%	-20%	1%	1%	5%	13µM*
CCOC(=O)N1CCC(NC(=O)Cn2c3ccccc3c3cn[nH]c(=O)c32)CC1	-1%	2%	nt	18%	7%	6%
Cc1nc2ccc(S(=O)(=O)NCC(=O)NCCc3ccc(Cl)cc3)cc2s1	?	0%	1%	-12%	1%	-7%
CC(=O)c1ccc(NC(=O)Cn2c3ccccc3c3nc(=O)cc(C)n32)cc1	-25%	-3%	-1%	0%	0%	-27%
CN1C(=O)/C(=C\c2ccccc2F)Sc2ccc(C(=O)NC3CCN(Cc4ccccc4)CC3)cc21	?	16%	-18%	4µM*	-2%	1.7µM*
O=C(Nc1ccccc1O)c1csc2c1CCCC2	30%	-11%	-6%	?	-3%	?
CC(NC(=O)c1ccco1)C(=O)N1CCN(C(c2ccccc2)c2ccccc2)CC1 (configuration not stated)	31%	-23%	-3%	nt	-7%	13µM*
O=C(C1CCC(CNS(=O)(=O)c2cccc3cccnc23)CC1)N1CCCC1 (configuration not stated)	13µM*	0%	-6%	-4%	7%	-2%
CCn1ccnc1CN(C)Cc1cn(C)nc1-c1ccccc1F	9.3µM*	-2%	15%	10%	0%	-4%
CC(C)c1cc(C(=O)Nc2cc(Br)ccc2O)no1	nt	-54%	14%	-23%	-3%	?
O=C(NCc1ccccc1)c1nc2c(nnn2Cc2cccc(Cl)c2)c(=O)[nH]1	2.9µM*	8%	21%	22%	-10%	-18%
O=C(O)C1=NN(c2cc(Cl)c(S(=O)(=O)O)cc2Cl)C(=O)C1	nt	nt	2.8µM*	19%	nt	nt
Cc1cc(C)n(S(=O)(=O)c2ccc(Cl)cc2)n1	?	0%	13%	18%	2%	14%
COc1cc(/C=N/Nc2nc3c(c(=O)n(C)c(=O)n3C)n2Cc2ccccc2)ccc1OC(=O)c1ccco1	9.3µM*	15%	13%	?	4%	10µM*
COc1ccc(Cn2nnc3c(=O)[nH]c(C(=O)NCCc4ccc(F)cc4)nc32)cc1OC	?	-14%	68%	3%	2%	-13%
COC(=O)c1ccc(=O)c2nc3/c(=C/O)c(O)cc(=O)c3[nH]c12	?	1%	1.3µM*	?	3.2µM*	?
